PubChem BioAssay (NCI)
Compounds without any hit were thinned out: in the full panel of roughly 79,000, 15% have a hit. A number with no mark means an inactive call. Active and inactive are the calls of the source. Cut-off read from the data, not from the text of the source: active = growth inhibition above about 70%; inactive = the rest.

Columns and labels:
[1] = NCI Yeast Anticancer Drug Screen. Data for the rad50 strain (AID 155);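 note: 0% = growth of vehicle-only cultures of the same strain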; conditions: S. cerevisiae rad50 strain growth inhibition, stronger effect = higher value
Procedure, shortened: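 Yeast carrying a defined DNA repair defect were exposed to test compounds, and growth was compared with vehicle-treated controls to give percent inhibition.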

[2] = NCI Yeast Anticancer Drug Screen. Data for the mec2-1 strain (AID 157); conditions: S. cerevisiae mec2-1 strain, stronger effect = higher value
Procedure, shortened: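 Mutant yeast (mec2-1) grown with compound; growth inhibition relative to vehicle control reported.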

[3] = NCI Yeast Anticancer Drug Screen. Data for the sgs1 mgt1 strain (AID 161);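 note: 0% = growth of cultures given vehicle only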; conditions: S. cerevisiae sgs1 mgt1 strain, stronger effect = higher value
Procedure, shortened: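 Growth of a repair-deficient yeast mutant was monitored after compound treatment and expressed as inhibition relative to vehicle-treated cultures.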

[4] = NCI Yeast Anticancer Drug Screen. Data for the cln2 rad14 strain (AID 165);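 note: 0% = growth equal to vehicle treated cultures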; conditions: S. cerevisiae cln2 rad14 strain, stronger effect = higher value
Procedure, shortened: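 Readout is yeast growth inhibition versus vehicle-treated controls, using a strain with cln2 and rad14 alterations exposed to compound.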

[5] = NCI Yeast Anticancer Drug Screen. Data for the bub3 strain (AID 167); conditions: S. cerevisiae bub3 mutant strain, stronger effect = higher value
Procedure, shortened: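 Compounds were applied to a genetically altered yeast strain carrying a cell-cycle control defect. Growth inhibition was scored against vehicle-treated controls.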

[6] = NCI Yeast Anticancer Drug Screen. Data for the mlh1 rad18 strain (AID 175); conditions: S. cerevisiae mlh1 rad18 strain growth inhibition, stronger effect = higher value
Procedure, shortened: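 Genetically defined yeast (DNA repair-deficient) exposed to compounds; growth inhibition determined relative to vehicle.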

[7] = at 5.0 µM (retest, dose inferred, filed as 0.5)
[8] = at 50.0 µM (retest, dose inferred, filed as 5.0)

Structure (SMILES)	growth inhibition [1, 7]	growth inhibition [1, 8]	growth inhibition ([1]; at 50.0 µM)	growth inhibition [2, 7]	growth inhibition [2, 8]	growth inhibition ([2]; at 50.0 µM)	growth inhibition [3, 7]	growth inhibition [3, 8]	growth inhibition ([3]; at 50.0 µM)	growth inhibition [4, 7]	growth inhibition [4, 8]	growth inhibition ([4]; at 50.0 µM)	growth inhibition [5, 7]	growth inhibition [5, 8]	growth inhibition ([5]; at 50.0 µM)	growth inhibition [6, 7]	growth inhibition [6, 8]	growth inhibition ([6]; at 50.0 µM)
CCOC(=O)c1cc(CC)sc1NC(=O)CC(C)=O	42%	58%	46%	35%	53%	17.9%	42%	56%	57.2%	38%	44%	59.5%	44%	78% (active)	70.8% (active)	46%	71% (active)	61.1%
O=C(/C=C/C(Cl)(Cl)Cl)Nc1ccc(Cl)cc1	-6%	16%	71.8% (active)	42%	21%	85% (active)	-4%	43%	81% (active)	25%	8%	77.5% (active)	9%	3%	75.9% (active)	18%	64%	85% (active)
CCOc1cc(F)c([N+](=O)[O-])cc1[N+](=O)[O-]	92% (active)	99% (active)	98.7% (active)	94% (active)	100% (active)	54.4%	96% (active)	99% (active)	51.5%	97% (active)	100% (active)	98.4% (active)	91% (active)	99% (active)	99% (active)	92% (active)	100% (active)	98.5% (active)
O=C(CCl)N(c1ccccc1)c1ccccc1	5%	59%	89.7% (active)	3%	59%	90.2% (active)	1%	54%	91.8% (active)	1%	39%	68.5%	8%	63%	86.5% (active)	2%	73% (active)	92.8% (active)
CCCCCCCCCCCCSC(=N)N	86% (active)	98% (active)	51.3%	21%	99% (active)	99% (active)	84% (active)	98% (active)	46.5%	20%	98% (active)	97.2% (active)	72% (active)	95% (active)	98.7% (active)	49%	99% (active)	64.2%
COc1ccc2c(c1OC)OCC(CN(C)C)C2=O (configuration not stated)	-20%	98% (active)	97% (active)	2%	99% (active)	99.3% (active)	23%	98% (active)	99% (active)	5%	99% (active)	96.3% (active)	1%	99% (active)	93.9% (active)	-4%	98% (active)	99.2% (active)
CCCCCCCCCCCC[n+]1ccc2ccccc2c1	97% (active)	99% (active)	99.6% (active)	99% (active)	100% (active)	99.7% (active)	98% (active)	99% (active)	99.2% (active)	98% (active)	100% (active)	98.1% (active)	99% (active)	99% (active)	99.5% (active)	98% (active)	100% (active)	99.5% (active)
COc1cc(NC(=O)C2=C(C)NC(C)=C(C(=O)Nc3cc(OC)c(Cl)cc3OC)C2c2cccc([N+](=O)[O-])c2)c(OC)cc1Cl	-24%	96% (active)	96.7% (active)	5%	97% (active)	76.3% (active)	6%	95% (active)	96.9% (active)	-31%	96% (active)	95.8% (active)	27%	97% (active)	95.5% (active)	-14%	96% (active)	96.9% (active)
C=c1c2ccccc2oc2nc3[nH]c(N)c(C#N)c(N)c3c(=N)c12	16%	82% (active)	74% (active)	1%	70% (active)	75% (active)	11%	79% (active)	73.8% (active)	17%	74% (active)	48.5%	18%	79% (active)	81.7% (active)	7%	75% (active)	69.2%
O/N=C1\c2ccccc2-c2ccc(F)cc21	20%	90% (active)	95% (active)	7%	73% (active)	84.2% (active)	13%	87% (active)	91.6% (active)	5%	71% (active)	63%	1%	77% (active)	91.1% (active)	13%	78% (active)	93.8% (active)
OC(c1cc(C23CC4CC(CC(C4)C2)C3)nc2c(Cl)cc(Cl)cc12)C1CCCCN1 (configuration not stated)	99% (active)	98% (active)	98.7% (active)	99% (active)	99% (active)	98.8% (active)	99% (active)	99% (active)	68.9%	99% (active)	98% (active)	99.1% (active)	99% (active)	98% (active)	98.5% (active)	99% (active)	98% (active)	98.8% (active)
Cc1ccccc1NC(=O)Cc1csc2[n+]1C(=O)/C(=C/c1ccc([N+](=O)[O-])cc1)S2	22%	28%	15.7%	29%	33%	-6.7%	-14%	-4%	39.6%	-2%	7%	-27.7%	8%	4%	8.95%	25%	37%	20.5%
O=[N+]([O-])c1ccc(N2CCN(Cc3ccccc3)CC2)c2c1no[n+]2[O-]	50%	97% (active)	90.1% (active)	18%	98% (active)	93.1% (active)	34%	92% (active)	89.5% (active)	4%	22%	72.5% (active)	11%	78% (active)	90% (active)	39%	97% (active)	88.3% (active)
CCCCC(CCc1ccc([N+](=O)[O-])cc1)(C(C)=O)C(=O)OCC (configuration not stated)	1%	-41%	59.7%	2%	-10%	13.1%	-2%	24%	47%	-4%	-14%	4.75%	11%	45%	83.2% (active)	-10%	-50%	62%
CCC[CH2][Sn]1([CH2]CCC)[O]C2C(CO)OC(n3ccc(N)nc3=O)C2[O]1 (configuration not stated)	46%	97% (active)	86.8% (active)	48%	98% (active)	89.7% (active)	83% (active)	99% (active)	88.5% (active)	71% (active)	99% (active)	83.6% (active)	89% (active)	99% (active)	87.3% (active)	26%	96% (active)	84.2% (active)
O=[N+]([O-])c1ccc(C(Br)c2ccc([N+](=O)[O-])cc2)cc1	42%	97% (active)	99.8% (active)	29%	100% (active)	99.8% (active)	65%	100% (active)	99.8% (active)	22%	99% (active)	99.7% (active)	15%	100% (active)	99.7% (active)	54%	99% (active)	99.7% (active)
S=c1[nH]c2cc(Cl)ccc2s1	-21%	64%	25.2%	-4%	90% (active)	42.2%	-6%	95% (active)	74.6% (active)	-8%	93% (active)	-2.15%	-28%	16%	-4.3%	-12%	45%	42.9%
O=C1C(=O)c2cc([N+](=O)[O-])ccc2-c2ccccc21	45%	97% (active)	98.7% (active)	34%	97% (active)	95.8% (active)	32%	95% (active)	96.2% (active)	19%	96% (active)	96.3% (active)	43%	89% (active)	98.1% (active)	54%	97% (active)	97.8% (active)
Oc1ccccc1N=Cc1ccccc1	23%	75% (active)	61%	13%	35%	44.2%	21%	29%	60.6%	12%	45%	19.5%	56%	86% (active)	77.5% (active)	41%	81% (active)	72.5% (active)
